In the library only some 1.4% were active in any assay of this set; here they are far more common.
BJeLR lethal = kills HRASV12-expressing BJeLR cells. BJeLR (HRASV12) viability, CellTiter-Glo ATP luminescence, 48 h. 300,000 tested, 0.17% active. inhibition, % (no concentration beside the values); in the data active means inhibition above about 50%
PrPC surface inh = inhibitors of human cell surface prion protein PrPC | P04156 | TR-FRET read-out | inhibition, % at 13.8 µM | 370,000 tested, 0.43% active; in the data active means inhibition above about 24%; further: 0% = median of the test wells and 100% = reference compound wells
RecA splice inh = Mtb RecA intein splicing inhibition. AID 2221. 290,000 tested, 0.75% active. inhibition, % (test concentration not listed). cell-free RecA intein splicing, fluorescence. P9WHJ3; in the data active means inhibition above about 30%;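 further: 0% = vehicle wells and 100% = reference inhibitor control wells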
Target sequence (P9WHJ3 whole entry, looked up, canonical isoform): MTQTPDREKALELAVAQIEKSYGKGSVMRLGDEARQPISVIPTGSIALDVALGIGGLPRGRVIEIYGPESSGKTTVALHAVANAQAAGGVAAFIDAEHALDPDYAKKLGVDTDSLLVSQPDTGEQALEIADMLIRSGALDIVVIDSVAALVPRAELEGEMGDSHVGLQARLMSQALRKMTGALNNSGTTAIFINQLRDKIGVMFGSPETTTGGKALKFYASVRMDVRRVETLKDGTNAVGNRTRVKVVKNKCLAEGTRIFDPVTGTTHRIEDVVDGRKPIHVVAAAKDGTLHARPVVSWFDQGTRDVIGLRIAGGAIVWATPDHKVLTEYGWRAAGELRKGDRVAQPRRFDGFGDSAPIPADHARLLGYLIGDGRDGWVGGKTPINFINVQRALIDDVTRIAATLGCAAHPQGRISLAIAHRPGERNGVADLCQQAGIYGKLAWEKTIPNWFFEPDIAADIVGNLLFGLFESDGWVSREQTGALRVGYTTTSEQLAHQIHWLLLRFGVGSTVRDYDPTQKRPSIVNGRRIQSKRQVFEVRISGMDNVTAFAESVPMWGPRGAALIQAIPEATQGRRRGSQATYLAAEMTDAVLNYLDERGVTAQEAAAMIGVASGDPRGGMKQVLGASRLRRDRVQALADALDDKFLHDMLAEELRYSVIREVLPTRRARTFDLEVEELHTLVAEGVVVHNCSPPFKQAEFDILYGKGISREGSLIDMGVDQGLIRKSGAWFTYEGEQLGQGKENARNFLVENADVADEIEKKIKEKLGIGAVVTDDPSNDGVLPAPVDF
3CLpro inhibitor = SARS-CoV 3CLpro protease inhibition; recombinant SARS-CoV 3CLpro, quenched FRET peptide cleavage; 290,000 tested, 0.14% active; inhibition, % at 6 µM; in the data active means inhibition above about 12%
Mtb hypoxia rep = reduces hypoxia-regulated biosensor signal in M. tuberculosis. fluorescence inhibition, % (concentration not given with the values). M. tuberculosis hypoxia-regulated fluorescent reporter, fluorescence. 300,000 tested, 0.1% active; in the data active means fluorescence inhibition mostly above about 23%, no sharp cut-off; inactive means mostly below about 17%
PrP 5UTR inh = inhibition of PrP 5' UTR reporter expression; cell-based PrP 5' UTR mRNA reporter, plate reader; inhibition, % (concentration not given with the values); 340,000 tested, 0.35% active; in the data active means inhibition above about 52%; further: 0 = median of the neutral control wells
PrP UTR cherry = prion 5' UTR mRNA inhibition, cherry-pick retest | cell-based prion protein 5' UTR reporter, plate reader | AID 504592 | inhibition, % at 2.5 µM | shares compounds with PrP 5UTR inh | 1,100 tested, 48% active; in the data active means inhibition above about 54%
PrPC confirm = cell surface PrPC inhibition, TR-FRET confirmation; shares compounds with PrPC surface inh; cell surface PrPC level; inhibition, % at 13.8 µM; 1,500 tested, 65% active; in the data active means inhibition above about 25%
LD9 tox = kills or reduces viability of LD9 cells in PrPc counter-screen; shares compounds with PrPC surface inh; LD9 cells cytotoxicity, luminescence viability; inhibition, % at 13.8 µM; 1,500 tested, 29% active; in the data active means inhibition above about 9.5%
* hit, by the source's call; nt = not tested or not shown.

SMILES | BJeLR lethal | PrPC surface inh | RecA splice inh | 3CLpro inhibitor | Mtb hypoxia rep | PrP 5UTR inh | PrP UTR cherry | PrPC confirm | LD9 tox
C=C1C(=O)O[C@@H]2C[C@@H](C)[C@@H]3C=CC(=O)[C@@]3(C)[C@@H](O)[C@H]12 | 3 | 95* | 7 | nt | nt | 56* | 82* | 100* | 58*
COc1ccc([C@@]23Oc4cc(OC)cc(OC)c4[C@]2(O)[C@H](O)[C@H](C(=O)N(C)C)[C@H]3c2ccccc2)cc1 | nt | 98* | nt | nt | nt | 79* | 85* | 99* | 29*
CC(=O)OC1C(=O)OCC23CCC4(C)OC4C2OC2CC(OC(=O)C=CC=CC(=O)OCCC1C)C3(C)C21CO1 (stereo not given) | nt | 92* | nt | nt | nt | 94* | 95* | 98* | 63*
CCc1ccc(C(=O)NNc2ccc(Cl)cc2)cc1 | -3 | 31* | 1 | 3 | -7 | -39 | nt | 43* | 3
CC(C)(C)N1C(=O)C2C(c3ccc(Br)cc3)N3C(=O)N(c4cccc(Cl)c4)C(=O)[C@@]3(C)C2C1=O (stereo not given in full) | nt | nt | nt | nt | -3 | nt | nt | nt | nt
CCCn1c(N)c(C(=O)CSc2nncs2)c(=O)[nH]c1=O | nt | 55* | nt | nt | 6 | -17 | nt | 67* | -5
Cc1ccccc1C(=O)N1CCN(c2ccc(NC(=O)c3ccc4c(c3)OCO4)cc2)CC1 | 42 | 34* | 0 | 2 | 5 | 16 | nt | 30* | 13*
CN(C)C(=O)c1cc(C(=O)c2ccccc2)c[nH]1 | 5 | 5 | -3 | -2 | 6 | -17 | nt | nt | nt
O=C(O)CSCC(=O)Nc1ccc(Cl)cc1C(F)(F)F | -5 | 2 | -1 | 0 | -2 | -24 | nt | nt | nt
CCOC(=O)C1=CCC2c3c(c4ccccc4n3C)C(=O)C1N2Cc1ccccc1 (stereo not given) | nt | nt | nt | nt | 10 | nt | nt | nt | nt
Cc1ccc(C)c(S(=O)(=O)N2CCN(C(=O)c3ccccc3Cc3ccccc3)CC2)c1 | 13 | 55* | 2 | nt | 9 | -17 | nt | 0 | -3
COC(=O)C12OCC34C(CC5C(C)=C(O)C(=O)CC5(C)C3C(O)C1O)OC(=O)C(OC(=O)C=C(C)C)C24 (stereo not given) | nt | 100* | nt | nt | nt | 83* | 86* | 101* | 35*
CCOC(=O)CC(C(C)=NO)c1ccccc1 (stereo not given) | nt | nt | nt | nt | 1 | nt | nt | nt | nt
CC=CC1=CC(=O)CC(c2ccc(F)cc2)C1 (stereo not given) | nt | nt | nt | nt | 11 | nt | nt | nt | nt
CCc1cc2cccc(C)c2nc1SCC(=O)N1CCN(C(=O)c2ccco2)CC1 | -4 | 25* | -3 | 4 | nt | -5 | nt | 59* | 3
C=CCOC(=O)C(=O)C=Cc1ccc2c(c1)Cc1ccccc1-2 | nt | nt | nt | nt | 17 | nt | nt | nt | nt
COc1ccc(S(=O)(=O)Nc2cccc3ccc(O)cc23)cc1 | 22 | 0 | -4 | nt | 18 | -24 | nt | nt | nt
COc1ccc(CC2NCC(O)C2OC(C)=O)cc1 (stereo not given) | nt | 94* | nt | nt | nt | 77* | 95* | 99* | 51*
COC(=O)Cc1c(C)c2ccc(OCC(=O)N3CCCC3)c(C)c2oc1=O | 0 | 28* | 1 | -3 | 7 | -3 | nt | 28* | -5
CCC(=O)Oc1ccc2c(C)c(Cl)c(=O)oc2c1 | 2 | 4 | -194 | -3 | nt | -13 | nt | nt | nt
O=C(O)c1ccc(-n2[nH]c3c(c2=O)CCCC3)cc1 | -2 | -1 | 2 | 2 | 12 | -22 | nt | nt | nt
CC(=O)OC1(C)CC(C)C(=O)C(C(O)CC2CC(=O)NC(=O)C2)C1 (stereo not given) | nt | 91* | nt | nt | nt | 63* | 96* | 101* | 55*
CC(C=NNC(=O)c1ccncc1)=Cc1ccc(C(C)C)cc1 | nt | nt | nt | nt | -2 | nt | nt | nt | nt
CCC(C)C1NC(=O)C(NC(=O)C(CC(C)C)N(C)C(=O)C2CCCN2C(=O)C(C)O)C(C)OC(=O)C(Cc2ccc(OC)cc2)N(C)C(=O)C2CCCN2C(=O)C(CC(C)C)NC(=O)[C@H](C)C(=O)[C@H](C(C)C)OC(=O)CC1O (stereo not given in full) | nt | 97* | nt | nt | nt | 94* | 96* | 98* | 64*
Nc1ncnc2c1ccn2[C@@H]1O[C@H](CO)[C@@H](O)[C@H]1O | 111* | 77* | nt | nt | nt | 81* | 88* | 68* | 94*
SMILES | BJeLR lethal | PrPC surface inh | RecA splice inh | 3CLpro inhibitor | Mtb hypoxia rep | PrP 5UTR inh | PrP UTR cherry | PrPC confirm | LD9 tox
CC(=NNc1nc(N2CCCCC2)nc(N2CCOCC2)n1)c1cccs1 | nt | nt | nt | nt | 2 | nt | nt | nt | nt
CC(=O)OC[C@]12CCC(C)=C[C@H]1O[C@@H]1[C@H](O)[C@@H](OC(C)=O)[C@@]2(C)[C@]12CO2 | nt | 88* | nt | nt | nt | 90* | 97* | 99* | 59*
CC(C)(C)c1ccc(C(=O)c2c[nH]c(C(=O)NCc3cccnc3)c2)cc1 | 4 | 15 | 3 | -5 | -7 | -16 | nt | nt | nt
NC(=S)c1cn(C2OC(CO)C(O)C2O)c2ncnc(N)c12 (stereo not given) | 62* | 28* | 0 | 0 | nt | 61* | 83* | 37* | 37*
Cc1ccccc1NC(=S)NCc1ccc2c(c1)cc(C)n2C | -1 | 13 | -1 | 0 | -3 | -21 | nt | nt | nt
Cc1ccc(S(=O)(=O)n2c(C)nc3ccccc32)cc1 | -3 | -2 | 2 | -2 | 0 | -25 | nt | nt | nt
CCOc1ccc(N(C(C)C(=O)N2CCCC2)S(C)(=O)=O)cc1 (stereo not given) | 4 | -8 | -2 | -3 | 7 | -18 | nt | nt | nt
COc1ccc(C(=O)Nc2ccc(-c3n[nH]c(=S)o3)cc2)cc1OC | -13 | -1 | 2 | -5 | 18 | -15 | nt | nt | nt
COc1ccc(C(=O)Nc2cccc(C(=O)NCc3ccco3)c2)cc1 | -8 | 27* | 2 | 8 | 15 | -31 | nt | 20 | 5
COc1ccccc1NS(=O)(=O)c1cccc(NC(=O)Nc2ccc(Cl)cc2)c1 | 7 | 45* | 0 | 4 | 13 | -12 | nt | 19 | 0
CCOC1OC(C(=O)NCc2ccccc2)=CC(C)C1CCCO (stereo not given) | nt | nt | nt | nt | 7 | nt | nt | nt | nt
CCN(CC)c1ccc(C(=C2C=CC(=[N+](CC)CC)C=C2)c2ccccc2)cc1 | nt | 85* | nt | nt | nt | 56* | 88* | 90* | 99*
Cc1ccc(C(C[N+](=O)[O-])c2c(N)n(C)c(=O)n(C)c2=O)cc1 (stereo not given) | -1 | 3 | -3 | -4 | nt | 5 | nt | nt | nt
COC(=O)C12OCC34C(CC5C(C)=C(O)C(=O)CC5(C)C3C(O)C1O)OC(=O)C(OC(=O)/C=C(\C)C(C)C)C24 (stereo not given) | nt | 100* | nt | nt | nt | 93* | 92* | 100* | 47*
COc1ccc(N(C(C)C(=O)N2CCCC2)S(C)(=O)=O)cc1 (stereo not given) | -5 | 50* | 1 | -2 | 3 | -19 | nt | 0 | -8
